Among all 410,000 compounds or so, about 5,100 (1.2%) were called active. Inconclusive results (about 8%) are left out. Shown is part of a subset that was picked to be rich in actives. Values without a mark were called inactive. Calls come from the whole dose curve; tested in HEK293T cells.
assay: High Throughput Screening for Foot and Mouth Disease Virus Antivirals; conditions: FMDV antiviral cell-based qHTS; series mostly up to 57.9 µM; activity change, negative = inhibition: at the top concentration; note: read-out not given here; nearly all actives have a fitted effect of over 45% in size
% is set by controls: 0 for no effect and ±100 for the full control effect; potency is the fitted concentration of half-maximal effect.

| SMILES | Potency | activity change, negative = inhibition [%] |
| --- | --- | --- |
| CCN(C(=O)Nc1cccc2ccccc12)c1ccccc1 |  | -16.1 |
| Cc1cccc(C(CC(=O)NCC2(c3ccccc3)CCCC2)c2ccccc2)c1O (stereo unspecified) |  | -17.6 |
| COc1ccc(CNC(=O)c2c[nH]c3c(OC)cc(OC)cc3c2=O)cc1 |  | -2.43 |
| Cc1cc(C)cc(OCC(=O)Nc2c(C(=O)c3ccccc3)oc3ccccc23)c1 |  | 12.3 |
| Nc1nc2c(nc(Cl)n2C2OC(CO)C(O)C2O)c(=O)[nH]1 (stereo unspecified) |  | -6.54 |
| Cc1ccnc(NS(=O)(=O)c2ccc(NC(=O)c3ccc(S(=O)(=O)N4CCOCC4)cc3)cc2)n1 |  | -8.56 |
| Cc1cccc(NC(=O)CSc2nc3c([nH]c4ccccc43)c(=O)n2-c2cc(C)cc(C)c2)c1 |  | 0 |
| O=c1ccn([C@@H]2O[C@H](COP(=O)(O)OP(=O)(O)OP(=O)(O)O)[C@@H](O)[C@H]2O)c(=O)[nH]1 |  | -14 |
| O=C(CCN1Cc2ccccc2OC(c2ccccc2)C1)N[C@@H]1CS(=O)(=O)C[C@H]1O (stereo partly specified) |  | 4.7 |
| CCC1CCCCN1S(=O)(=O)c1ccc(NC(=O)c2cc(=O)c3ccccc3o2)cc1 (stereo unspecified) | 20 µM (active) |  |
| NS(=O)(=O)c1ccc(NC(=O)COC(=O)C2(c3ccc(F)cc3)CCCC2)cc1 | 17.8 µM (active) |  |
| CCOC(=O)c1cc2c(=O)n3ccccc3nc2n(CCCOC)c1=NC(=O)C(C)Oc1ccccc1 (stereo unspecified) |  | 13.7 |
| Cc1cccc(N2CCN(C(=O)c3cnc(N4CCCC4)nc3C)CC2)c1C |  | -25.6 |
| O=c1c(-c2cccs2)nc2cnc(Oc3ccccc3)nc2n1-c1ccccc1 |  | 0.49 |
| CN(NC(=O)c1ccccc1F)c1nc(C(F)(F)F)nc2ccccc12 |  | -5.68 |
| Nc1nc2nc(Cl)[nH]c2c(=O)[nH]1 |  | 0.944 |
| Cc1ccc(-c2csc(NC3OC(=O)c4ccccc43)n2)cc1 (stereo unspecified) | 20 µM (active) |  |
| O=C(CSc1ncc(CO)n1Cc1ccc(Cl)cc1)NCc1ccc(F)cc1 |  | 5.89 |
| CCc1ccc(-n2nnc(-c3nc(-c4ccccc4)no3)c2C)cc1 |  | 27.4 |
| c1ccc(CNc2ncncc2-c2cccnc2)cc1 |  | -17.3 |
| Cn1c(SCC(=O)N2CCCc3ccccc32)ncc(C(=O)Nc2ccc(F)cc2)c1=O |  | -9.61 |
| O=C(CCc1ccccc1F)N1CCN(c2ccccc2)CC1 |  | -8.27 |
| COc1cc(-c2cccnc2)cc2c1OCCN(C(=O)Cc1csc(C)n1)C2 |  | 0.56 |
| Cc1c(C(=O)Nc2cccc(Cl)c2)oc2ccc(S(=O)(=O)N3CCOCC3)cc12 |  | -6.84 |
| Cc1nc2cnc(N3CCNCC3)nc2n(CCc2ccccc2)c1=O |  | -8.91 |
| COc1ccc(-c2ccc(Nc3ccc(S(=O)(=O)N4CCCC4)cc3)nn2)cc1OC | 14.1 µM (active) |  |

| SMILES | Potency | activity change, negative = inhibition [%] |
| --- | --- | --- |
| CC(=O)Nc1cccc(NC(=O)CSc2cn(CC(=O)N3CCCC3)c3ccccc23)c1 |  | 2.42 |
| COc1ccc(OCCCn2c(C3CC(=O)N(c4ccc(F)cc4)C3)nc3ccccc32)cc1 (stereo unspecified) |  | -10.8 |
| COc1ccc(NC(C)=O)cc1NC(=O)CN1CCN(C2c3ccccc3-c3ccccc32)CC1 | 31.6 µM (active) |  |
| CCCCn1c(N)c(N(CCOC)C(=O)c2cccc(S(=O)(=O)N(C)c3ccccc3)c2)c(=O)[nH]c1=O |  | -10.4 |
| COc1ccc(CCNc2ncnc3nc[nH]c23)cc1OC | 25.1 µM (active) |  |
| COc1ccc(F)c(CN2CCC3(CCC(CNC(=O)c4ccn(C)n4)O3)CC2)c1 (stereo unspecified) |  | -12.4 |
| COCCn1c(CN2CCC(Cc3ccccc3)CC2)nc2c1c(=O)n(C)c(=O)n2C | 15.8 µM (active) |  |
| COC1[C@H](OC(N)=O)C(O)[C@H](Oc2ccc3c(O)c(NC(=O)c4ccc(O)c(CC=C(C)C)c4)c(=O)oc3c2C)OC1(C)C (stereo partly specified) |  | 23.6 |
| COc1ccc(-c2cc(-c3ccccc3)nc3c2COc2ccc(Cl)cc2-3)cc1 |  | -22.2 |
| Cc1ccc(CNC(=O)Cn2c(=O)ccc3cc(S(=O)(=O)N4CCCC4)ccc32)cc1 |  | -21.1 |
| COc1ccc(-c2c(C)c3ccc(O)c(CN4CCCC4)c3oc2=O)cc1OC |  | -12.7 |
| COc1ccc(CNc2ncnc3ccc(-c4cccnc4)cc23)c(OC)c1 |  | -28.8 |
| CC(=O)Nc1cccc(OCC(=O)/C=C2\N(C)c3ccccc3C2(C)C)c1 | 25.1 µM (active) |  |
| Cc1ccc(C(NC(=O)C2CCN(CCOc3ccc(Cl)cc3Cl)CC2)c2ccccn2)cc1 (stereo unspecified) |  | -14.3 |
| Cc1cc(C)c2oc(-c3cccc(NC(=O)c4cccc(F)c4)c3C)nc2c1 |  | -3.43 |
| CC1(C)CC(N2CCN(C(c3ccccc3)c3ccccc3)CC2)=CC(=[N+]2CCCCC2)C1 | 2.82 µM (active) |  |
| CCCCC(O)(CCCC)C(=O)NN(C(=O)CCl)c1ccccc1 | 31.6 µM (active) |  |
| CC(C)[C@H](CO)Nc1nc(Nc2cc(N)cc(Cl)c2)c2ncn(C(C)C)c2n1 |  | -25.5 |
| Cc1nc2ccn(Cc3cccs3)c(=O)c2cc1C(=O)NCc1ccc(Cl)cc1 |  | 8.72 |
| CC(=O)N1CCC2(CCCN(Cc3ccc(C#N)cc3)C2)CC1 |  | 1.78 |
| COc1cccc(C(=O)Nc2c3c(nn2-c2cccc(C)c2C)CS(=O)(=O)C3)c1OC |  | -29.6 |
| Cc1ccc2cccc(NC(=O)c3ccc(OC(C)C)cc3)c2n1 |  | 10 |
| FC(F)(F)c1ccccc1-c1cc(NCc2ccccc2)ncn1 |  | -9 |
| COc1cc(/C=C/C2=CC(C)(C)NC(=S)N2)cc(OC)c1OC |  | -7.18 |
| COc1ccccc1N1CCN(c2ncnc3onc(-c4cccc(Cl)c4)c23)CC1 |  | -0.743 |

— PubChem BioAssay AID1159524 (National Center for Advancing Translational Sciences (NCATS), 2015)
